# According to PubChem BioAssay (NCI):
# Compounds without any hit were thinned out: in the full panel of roughly 79,000, 15% have a hit. Values without a mark were called inactive. Calls of active or inactive are those of the source. Cut-off read from the data, not from the text of the source: active = growth inhibition above about 70%; inactive = the rest.
# Tests used:
# [1] = NCI Yeast Anticancer Drug Screen. Data for the wt1 strain (AID 149);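 note: 0% = growth of vehicle-treated wt1 cultures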; conditions: S. cerevisiae wt1 strain (SPY 50644) growth inhibition, active compounds read high
# How it was run: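 wt1 yeast, compound-treated; % growth inhibition vs vehicle control.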
# [2] = NCI Yeast Anticancer Drug Screen. Data for the rad50EPP+ strain (AID 151);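 note: 0% = growth of vehicle-treated control cultures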; conditions: S. cerevisiae rad50 mutant strain, active compounds read high
# How it was run: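 In this screen, rad50EPP+ yeast were exposed to compounds. Growth inhibition was scored against vehicle-treated controls.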
# [3] = NCI Yeast Anticancer Drug Screen. Data for the mgt1 strain (AID 153); conditions: S. cerevisiae mgt1 mutant growth inhibition, active compounds read high
# How it was run: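 mgt1 strain exposed; growth vs vehicle control recorded as inhibition.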
# [4] = NCI Yeast Anticancer Drug Screen. Data for the rad50 strain (AID 155);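 note: 0% = growth of vehicle-only cultures of the same strain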; conditions: S. cerevisiae rad50 strain growth inhibition, active compounds read high
# How it was run: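 Genetically altered yeast (DNA repair pathway); compound treatment; growth inhibition vs vehicle ctrl.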
# [5] = NCI Yeast Anticancer Drug Screen. Data for the mec2-1 strain (AID 157); conditions: S. cerevisiae mec2-1 strain, active compounds read high
# How it was run: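 Vehicle-treated cultures served as reference for growth inhibition of compound-exposed mec2-1 yeast.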
# [6] = NCI Yeast Anticancer Drug Screen. Data for the rad14 strain (AID 159);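 note: 0% = growth of vehicle-treated control cultures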; conditions: S. cerevisiae rad14 strain growth inhibition, active compounds read high
# How it was run: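 Test compounds were applied to a repair-deficient yeast strain. Its growth was then compared with that of cultures given vehicle alone, and inhibition was expressed relative to those controls.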
# [7] = NCI Yeast Anticancer Drug Screen. Data for the sgs1 mgt1 strain (AID 161);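 note: 0% = growth of cultures given vehicle only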; conditions: S. cerevisiae sgs1 mgt1 strain, active compounds read high
# How it was run: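 Genetically altered yeast, compound exposure, growth inhibition relative to vehicle.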
# [8] = NCI Yeast Anticancer Drug Screen. Data for the CLN2oe strain (AID 163);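 note: 0% = growth of vehicle-only control cultures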; conditions: S. cerevisiae CLN2oe strain, active compounds read high
# How it was run: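 Inhibition relative to vehicle-treated yeast is reported. Cells: strain with genetic alteration in cell-cycle control, grown with compound.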
# [9] = NCI Yeast Anticancer Drug Screen. Data for the cln2 rad14 strain (AID 165);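 note: 0% = growth equal to vehicle treated cultures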; conditions: S. cerevisiae cln2 rad14 strain, active compounds read high
# How it was run: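 Each compound was tested on cln2 rad14 yeast. Inhibition of growth was calculated against vehicle-exposed controls.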
# [10] = NCI Yeast Anticancer Drug Screen. Data for the bub3 strain (AID 167); conditions: S. cerevisiae bub3 mutant strain, active compounds read high
# How it was run: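 Yeast carrying a defined mutation is treated with each compound, and growth is compared with that of vehicle-exposed cells to give inhibition.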
# [11] = NCI Yeast Anticancer Drug Screen. Data for the wt2 strain (AID 169);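 note: 0% = growth of vehicle-treated yeast cultures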; conditions: S. cerevisiae wt2 strain growth inhibition, active compounds read high
# How it was run: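 Inhibition of yeast growth was determined after compound treatment, normalised to controls receiving only vehicle.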
# [12] = NCI Yeast Anticancer Drug Screen. Data for the mlh1 strain (AID 171);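 note: 0% = growth of vehicle-treated control cultures of the same strain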; conditions: S. cerevisiae mlh1 strain growth inhibition, active compounds read high
# How it was run: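 Vehicle-normalised growth inhibition of a repair- or checkpoint-altered yeast strain following compound treatment.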
# [13] = NCI Yeast Anticancer Drug Screen. Data for the sgs1 strain (AID 173);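 note: 0% = growth of vehicle-only control cultures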; conditions: S. cerevisiae sgs1 mutant, active compounds read high
# How it was run: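 Screen format: yeast with repair or checkpoint alterations, compound exposure, growth read relative to vehicle.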
# [14] = NCI Yeast Anticancer Drug Screen. Data for the mlh1 rad18 strain (AID 175); conditions: S. cerevisiae mlh1 rad18 strain growth inhibition, active compounds read high
# How it was run: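 Vehicle-treated cultures served as the reference for growth inhibition in a yeast strain carrying DNA damage repair alterations exposed to each compound.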
# [15] = NCI Yeast Anticancer Drug Screen. Data for the rad18 strain (AID 177); conditions: S. cerevisiae rad18 mutant growth inhibition, active compounds read high
# How it was run: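 Test articles were incubated with altered yeast defective in DNA damage repair. Results are given as inhibition of growth versus vehicle.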
# [16] = at 5.0 µM (retest, dose inferred, filed as 0.5)
# [17] = at 50.0 µM (retest, dose inferred, filed as 5.0)
compound,measurement,setting,value
C#CC1=CC(=O)C(OC)=CC1=O,growth inhibition,[1]; at 1.2 µM,-2%
same,growth inhibition,[1]; at 3.7 µM,-1%
same,growth inhibition,[1]; at 11.0 µM,23%
same,growth inhibition,[1]; at 33.0 µM,90% (active)
same,growth inhibition,[1]; at 100.0 µM,98% (active)
same,growth inhibition,[2]; at 1.2 µM,9%
same,growth inhibition,[2]; at 3.7 µM,21%
same,growth inhibition,[2]; at 11.0 µM,43%
same,growth inhibition,[2]; at 33.0 µM,95% (active)
same,growth inhibition,[2]; at 100.0 µM,98% (active)
same,growth inhibition,[3]; at 1.2 µM,0%
same,growth inhibition,[3]; at 3.7 µM,11%
same,growth inhibition,[3]; at 11.0 µM,48%
same,growth inhibition,[3]; at 33.0 µM,99% (active)
same,growth inhibition,[3]; at 100.0 µM,99% (active)
same,growth inhibition,[4]; at 1.2 µM,14%
same,growth inhibition,[4]; at 3.7 µM,34%
same,growth inhibition,[4]; [16],53%
same,growth inhibition,[4]; at 11.0 µM,94% (active)
same,growth inhibition,[4]; at 33.0 µM,98% (active)
same,growth inhibition,[4]; [17],99% (active)
same,growth inhibition,[4]; at 50.0 µM,30.4%
same,growth inhibition,[4]; at 100.0 µM,98% (active)
same,growth inhibition,[5]; at 1.2 µM,0%
same,growth inhibition,[5]; at 3.7 µM,14%
same,growth inhibition,[5]; [16],23%
same,growth inhibition,[5]; at 11.0 µM,89% (active)
same,growth inhibition,[5]; at 33.0 µM,99% (active)
same,growth inhibition,[5]; [17],99% (active)
same,growth inhibition,[5]; at 50.0 µM,62%
same,growth inhibition,[5]; at 100.0 µM,99% (active)
same,growth inhibition,[6]; at 1.2 µM,12%
same,growth inhibition,[6]; at 3.7 µM,21%
same,growth inhibition,[6]; at 11.0 µM,82% (active)
same,growth inhibition,[6]; at 33.0 µM,99% (active)
same,growth inhibition,[6]; at 100.0 µM,99% (active)
same,growth inhibition,[7]; [16],54%
same,growth inhibition,[7]; [17],99% (active)
same,growth inhibition,[7]; at 50.0 µM,32.5%
same,growth inhibition,[8]; at 1.2 µM,2%
same,growth inhibition,[8]; at 3.7 µM,14%
same,growth inhibition,[8]; at 11.0 µM,29%
same,growth inhibition,[8]; at 33.0 µM,88% (active)
same,growth inhibition,[8]; at 100.0 µM,99% (active)
same,growth inhibition,[9]; [16],39%
same,growth inhibition,[9]; [17],99% (active)
same,growth inhibition,[9]; at 50.0 µM,47.4%
same,growth inhibition,[10]; at 1.2 µM,-6%
same,growth inhibition,[10]; at 3.7 µM,0%
same,growth inhibition,[10]; [16],21%
same,growth inhibition,[10]; at 11.0 µM,88% (active)
same,growth inhibition,[10]; at 33.0 µM,99% (active)
same,growth inhibition,[10]; [17],99% (active)
same,growth inhibition,[10]; at 50.0 µM,65.2%
same,growth inhibition,[10]; at 100.0 µM,99% (active)
same,growth inhibition,[11]; at 1.2 µM,-6%
same,growth inhibition,[11]; at 3.7 µM,2%
same,growth inhibition,[11]; at 11.0 µM,48%
same,growth inhibition,[11]; at 33.0 µM,97% (active)
same,growth inhibition,[11]; at 100.0 µM,99% (active)
same,growth inhibition,[12]; at 1.2 µM,3%
same,growth inhibition,[12]; at 3.7 µM,16%
same,growth inhibition,[12]; at 11.0 µM,96% (active)
same,growth inhibition,[12]; at 33.0 µM,99% (active)
same,growth inhibition,[12]; at 100.0 µM,99% (active)
same,growth inhibition,[13]; at 1.2 µM,11%
same,growth inhibition,[13]; at 3.7 µM,34%
same,growth inhibition,[13]; at 11.0 µM,98% (active)
same,growth inhibition,[13]; at 33.0 µM,100% (active)
same,growth inhibition,[13]; at 100.0 µM,99% (active)
same,growth inhibition,[14]; [16],77% (active)
same,growth inhibition,[14]; [17],99% (active)
same,growth inhibition,[14]; at 50.0 µM,66.2%
same,growth inhibition,[15]; at 1.2 µM,40%
same,growth inhibition,[15]; at 3.7 µM,83% (active)
same,growth inhibition,[15]; at 11.0 µM,96% (active)
same,growth inhibition,[15]; at 33.0 µM,99% (active)
same,growth inhibition,[15]; at 100.0 µM,99% (active)
CCSc1c2ccccc2c(-c2nc(F)nc(F)n2)n1CCc1ccccc1,growth inhibition,[1]; at 1.2 µM,-7%
same,growth inhibition,[1]; at 3.7 µM,-4%
same,growth inhibition,[1]; at 11.0 µM,10%
same,growth inhibition,[1]; at 33.0 µM,80% (active)
same,growth inhibition,[1]; at 100.0 µM,97% (active)
same,growth inhibition,[2]; at 1.2 µM,-22%
same,growth inhibition,[2]; at 3.7 µM,-17%
same,growth inhibition,[2]; at 11.0 µM,-22%
same,growth inhibition,[2]; at 33.0 µM,-15%
same,growth inhibition,[2]; at 100.0 µM,3%
same,growth inhibition,[3]; at 1.2 µM,-27%
same,growth inhibition,[3]; at 3.7 µM,-32%
same,growth inhibition,[3]; at 11.0 µM,-29%
same,growth inhibition,[3]; at 33.0 µM,81% (active)
same,growth inhibition,[3]; at 100.0 µM,97% (active)
same,growth inhibition,[4]; at 1.2 µM,-30%
same,growth inhibition,[4]; at 3.7 µM,-10%
same,growth inhibition,[4]; [16],-23%
same,growth inhibition,[4]; at 11.0 µM,-6%
same,growth inhibition,[4]; at 33.0 µM,72% (active)
same,growth inhibition,[4]; [17],52%
same,growth inhibition,[4]; at 50.0 µM,87% (active)
same,growth inhibition,[4]; at 100.0 µM,96% (active)
same,growth inhibition,[5]; at 1.2 µM,-14%
same,growth inhibition,[5]; at 3.7 µM,-17%
same,growth inhibition,[5]; [16],-43%
same,growth inhibition,[5]; at 11.0 µM,-4%
same,growth inhibition,[5]; at 33.0 µM,78% (active)
same,growth inhibition,[5]; [17],0%
same,growth inhibition,[5]; at 50.0 µM,80.7% (active)
same,growth inhibition,[5]; at 100.0 µM,98% (active)
same,growth inhibition,[6]; at 1.2 µM,-17%
same,growth inhibition,[6]; at 3.7 µM,-12%
same,growth inhibition,[6]; at 11.0 µM,2%
same,growth inhibition,[6]; at 33.0 µM,84% (active)
same,growth inhibition,[6]; at 100.0 µM,97% (active)
same,growth inhibition,[7]; [16],-15%
same,growth inhibition,[7]; [17],70% (active)
same,growth inhibition,[7]; at 50.0 µM,87.7% (active)
same,growth inhibition,[8]; at 1.2 µM,-24%
same,growth inhibition,[8]; at 3.7 µM,-20%
same,growth inhibition,[8]; at 11.0 µM,4%
same,growth inhibition,[8]; at 33.0 µM,89% (active)
same,growth inhibition,[8]; at 100.0 µM,97% (active)
same,growth inhibition,[9]; [16],19%
same,growth inhibition,[9]; [17],70% (active)
same,growth inhibition,[9]; at 50.0 µM,86.6% (active)
same,growth inhibition,[10]; at 1.2 µM,-11%
same,growth inhibition,[10]; at 3.7 µM,-21%
same,growth inhibition,[10]; [16],0%
same,growth inhibition,[10]; at 11.0 µM,-3%
same,growth inhibition,[10]; at 33.0 µM,82% (active)
same,growth inhibition,[10]; [17],88% (active)
same,growth inhibition,[10]; at 50.0 µM,86% (active)
same,growth inhibition,[10]; at 100.0 µM,97% (active)
same,growth inhibition,[11]; at 1.2 µM,-1%
same,growth inhibition,[11]; at 3.7 µM,-2%
same,growth inhibition,[11]; at 11.0 µM,4%
same,growth inhibition,[11]; at 33.0 µM,77% (active)
same,growth inhibition,[11]; at 100.0 µM,98% (active)
same,growth inhibition,[12]; at 1.2 µM,-41%
same,growth inhibition,[12]; at 3.7 µM,-34%
same,growth inhibition,[12]; at 11.0 µM,-22%
same,growth inhibition,[12]; at 33.0 µM,75% (active)
same,growth inhibition,[12]; at 100.0 µM,97% (active)
same,growth inhibition,[13]; at 1.2 µM,34%
same,growth inhibition,[13]; at 3.7 µM,32%
same,growth inhibition,[13]; at 11.0 µM,39%
same,growth inhibition,[13]; at 33.0 µM,79% (active)
same,growth inhibition,[13]; at 100.0 µM,98% (active)
same,growth inhibition,[14]; [16],-12%
same,growth inhibition,[14]; [17],77% (active)
same,growth inhibition,[14]; at 50.0 µM,81.3% (active)
same,growth inhibition,[15]; at 1.2 µM,-5%
same,growth inhibition,[15]; at 3.7 µM,0%
same,growth inhibition,[15]; at 11.0 µM,7%
same,growth inhibition,[15]; at 33.0 µM,75% (active)
same,growth inhibition,[15]; at 100.0 µM,97% (active)
